# Laboratory results taken from the supplement of paper PMC12494721.
# Where a name gives a salt, the structure may show the parent alone.
# Key:
# Details in all cases: incubation time: 27 h, anaerobic, 37 °C;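 for the amine columns active = adjusted P below 0.05 in both replicates with a change the same way and a mean fold change under 0.8 or over 1.25; inactive = the rest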
# [1] = tested on: Clostridium sporogenes DSM 1664; experiment: growth (OD595) fold change vs plate DMSO controls (fold change (ratio)); higher = more growth
# Summary of the method: (§1)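 Growth is calculated as fold change against the median of the DMSO control wells on each plate. Readings at 595 nm from anaerobic mGAM cultures (96-well, 27 h, 37 °C) were blank-subtracted, background-corrected with 20 µM compound solutions in water, and converted to OD by a calibration factor of 5. Fold changes above 1.5 were recorded as NA, and results are means of 2 biological replicates.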
# Escherichia coli IAI1 [2] = experiment: as above
# Summary of the method: as §1
# [3] = tested on: Klebsiella aerogenes DSM 30053; experiment: as above
# Summary of the method: as §1
# [4] = tested on: Klebsiella aerogenes DSM 30053; experiment: fold change of Histamine concentration vs plate DMSO controls (fold change (ratio)); higher = more amine produced, active = hit call of the paper (significant change in both replicates, either direction)
# Summary of the method: (§2)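 Extracts of whole anaerobic mGAM cultures were analysed for amines by LC–triple-quadrupole MS with dynamic MRM and external calibration curves, with drift corrected within batch. Four gut strains were grown at 37 °C for 27 h in 80 µL wells with compounds at 20 µM final, sweeteners at 50 µM final. Each value expresses fold change over plate DMSO controls. The average of 2 biological replicates is shown.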
# [5] = tested on: Clostridium sporogenes DSM 1664; experiment: fold change of Tryptamine concentration vs plate DMSO controls (fold change (ratio)); higher = more amine produced, active = hit call of the paper (significant change in both replicates, either direction)
# Summary of the method: as §2
# [6] = tested on: Ruminococcus gnavus DSM 108212; experiment: as above
# Summary of the method: as §2
# Escherichia coli IAI1 [7] = experiment: fold change of Putrescine concentration vs plate DMSO controls (fold change (ratio)); higher = more amine produced, active = hit call of the paper (significant change in both replicates, either direction)
# Summary of the method: as §2
# [8] = tested on: Klebsiella aerogenes DSM 30053; experiment: as above
# Summary of the method: as §2
# Escherichia coli IAI1 [9] = experiment: fold change of Cadaverine concentration vs plate DMSO controls (fold change (ratio)); higher = more amine produced, active = hit call of the paper (significant change in both replicates, either direction)
# Summary of the method: as §2
# [10] = tested on: Klebsiella aerogenes DSM 30053; experiment: as above
# Summary of the method: as §2
# [11] = tested on: Ruminococcus gnavus DSM 108212; experiment: fold change of 2-Phenylethylamine concentration vs plate DMSO controls (fold change (ratio)); higher = more amine produced, active = hit call of the paper (significant change in both replicates, either direction)
# Summary of the method: as §2
# [12] = tested on: Ruminococcus gnavus DSM 108212; experiment: growth (OD595) fold change vs plate DMSO controls (fold change (ratio)); higher = more growth
# Summary of the method: as §1
SMILES,growth [1],growth (Escherichia coli IAI1 [2]),growth [3],fold change of Histamine concentration [4],fold change of Tryptamine concentration [5],fold change of Tryptamine concentration [6],fold change of Putrescine concentration (Escherichia coli IAI1 [7]),fold change of Putrescine concentration [8],fold change of Cadaverine concentration (Escherichia coli IAI1 [9]),fold change of Cadaverine concentration [10],fold change of 2-Phenylethylamine concentration [11],growth [12]
N[C@@H](C(=O)N[C@@H]1C(=O)N2C(C(=O)O)=C(Cl)CC[C@H]12)c1ccccc1 [Loracarbef] (20 µM),0,1.15,1.13,0.886 (inactive),0.0238 (active),0.345 (active),1.05 (inactive),1.04 (inactive),1.52 (active),1.05 (inactive),0.319 (active),–
C#C[C@]1(O)CC[C@H]2[C@@H]3CCC4=CCCC[C@@H]4[C@H]3CC[C@@]21C [Lynestrenol] (20 µM),0.94,1.17,1.02,1.06 (inactive),0.947 (inactive),0.985 (inactive),1.13 (inactive),1.02 (inactive),0.997 (inactive),0.989 (inactive),1.01 (inactive),–
COc1ccc(C(Cl)=C(c2ccc(OC)cc2)c2ccc(OC)cc2)cc1 [Chlorotrianisene] (20 µM),1.07,0.924,0.946,0.94 (inactive),0.978 (inactive),1.06 (inactive),1.01 (inactive),0.998 (inactive),1 (inactive),1 (inactive),1.07 (inactive),–
CNCC(O)c1ccc(OC(=O)C(C)(C)C)c(OC(=O)C(C)(C)C)c1 (stereo not given) [Dipivefrin hydrochloride] (20 µM),1.15,1.07,0.982,1.01 (inactive),1.15 (inactive),1.11 (inactive),1.01 (inactive),0.981 (inactive),0.995 (inactive),0.991 (inactive),1.16 (inactive),1.02
Clc1cc(Cl)c(OCC#CI)cc1Cl [Haloprogin] (20 µM),0.986,0.942,0.967,1.01 (inactive),0.977 (inactive),0.777 (inactive),1.09 (inactive),0.953 (inactive),1.04 (inactive),0.987 (inactive),0.861 (inactive),–
CC(C)/N=c1\cc2n(-c3ccc(Cl)cc3)c3ccccc3nc-2cc1Nc1ccc(Cl)cc1 [Clofazimine] (20 µM),0.239,1.03,1.04,0.999 (inactive),0.0321 (active),0.637 (active),1.04 (inactive),1.04 (inactive),1 (inactive),1.03 (inactive),0.727 (active),–
CC/C=C(\C(=O)N[C@@H]1C(=O)N2C(C(=O)OCOC(=O)C(C)(C)C)=C(COC(N)=O)CS[C@H]12)c1csc(N)n1 [Cefcapene pivoxil hydrochloride monohydrate] (20 µM),0.716,0.786,1.07,0.95 (inactive),1.1 (inactive),1.02 (inactive),0.961 (inactive),0.964 (inactive),1.06 (inactive),1.03 (inactive),1.01 (inactive),–
CC(=O)Nc1cccc(O)c1 [Metacetamol] (20 µM),0.961,1.03,1.01,1.01 (inactive),0.941 (inactive),0.999 (inactive),1.02 (inactive),0.992 (inactive),1 (inactive),0.988 (inactive),0.962 (inactive),0.966
NC(=O)c1cc[n+](CC2=C(C(=O)O)N3C(=O)[C@@H](NC(=O)C(c4ccccc4)S(=O)(=O)[O-])[C@H]3SC2)cc1 (stereo not given in full) [Cefsulodin Sodium Salt Hydrate] (20 µM),0.555,1.04,1.02,1.03 (inactive),0.838 (inactive),0.779 (inactive),1.06 (inactive),0.997 (inactive),1.1 (inactive),0.992 (inactive),0.836 (inactive),–
CC[N+](C)(CC)CCC[n+]1c(-c2ccccc2)c2cc(N)ccc2c2ccc(N)cc21 [Propidium iodide] (20 µM),1.18,1.07,1.08,1.07 (inactive),1.07 (inactive),1.05 (inactive),0.99 (inactive),1 (inactive),1 (inactive),0.999 (inactive),1.08 (inactive),–
CC1COc2c(N3CCN(C)CC3)c(F)cc3c(=O)c(C(=O)O)cn1c23 (stereo not given) [Ofloxacin] (20 µM),0.0346,0.0388,0.256,0.09 (active),0.0354 (active),0.997 (inactive),0.809 (inactive),0.653 (active),0.187 (active),0.961 (inactive),1.06 (inactive),–
CN[C@@H]1[C@@H](O)[C@@H](O[C@@H]2[C@@H](O)[C@H](O[C@H]3OC(CN)=CC[C@H]3N)[C@@H](N)C[C@H]2N)OC[C@]1(C)O [Sisomicin sulfate] (20 µM),0.97,0.99,0.992,0.971 (inactive),0.984 (inactive),1.02 (inactive),1 (inactive),0.998 (inactive),0.996 (inactive),1 (inactive),1.04 (inactive),0.942
